Growth inhibition data for eight molecules are collected here from PubChem BioAssay (NCI).

This test in a line: NCI Yeast Anticancer Drug Screen. Data for the wt2 strain (AID 169).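 Also: 0% = growth of vehicle-treated yeast cultures.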 To be noted: S. cerevisiae wt2 strain growth inhibition, active compounds read high. As for the experimental part: Growth inhibition of yeast strains with defined genetic alterations is measured as a screen for potential anti-cancer activity. Selected strains with alterations in DNA damage repair or cell cycle control were exposed to compounds and growth inhibition was measured relative to vehicle treated controls. The strain used in this assay is wt2

The panel holds about 79,000 compounds, 15% with a hit somewhere; the sample as a whole holds those more often. A number with no mark means an inactive call. Active and inactive are the calls of the source. Rule as the data show it: active = growth inhibition above about 70%; inactive = the rest.

For the molecule `Cc1nn(-c2cc(Cl)ccc2[N+](=O)[O-])c(C)c1Cl`, the growth inhibition is 0% (at 1.2 µM); -1% (at 3.7 µM); -1% (at 11.0 µM); -1% (at 33.0 µM); 0% (at 100.0 µM).
Regarding `COc1ccc(/C=C/C(=O)C(C)(C)Br)cc1`, the growth inhibition reads like this: (at 1.2 µM) 2%; (at 3.7 µM) 10%; (at 11.0 µM) 26%; (at 33.0 µM) 37%; (at 100.0 µM) 89% (active).
The corresponding values for `CN=C(N)N/N=C/c1ccc2c(c1)Cc1ccccc1-2` are -44%, -17%, -15%, 34% and 98% (active).
As to `FC(F)(F)c1cc(NC(=S)N2c3ccccc3-n3cccc3C2c2cccnc2)cc(C(F)(F)F)c1` (stereo not given), the growth inhibition runs as follows: (at 1.2 µM) -2%; (at 3.7 µM) -3%; (at 11.0 µM) -2%; (at 33.0 µM) -1%; (at 100.0 µM) 2%.
Consider `COc1ccc2c(c1)C(=O)c1ccccc1C2`, for which the growth inhibition (at 1.2 µM) was -1%; the growth inhibition (at 3.7 µM) was 3%; the growth inhibition (at 11.0 µM) was 6%; the growth inhibition (at 33.0 µM) was 7%; the growth inhibition (at 100.0 µM) is 7%.
In the case of `S=c1[nH]nc(Nc2ccc(Cl)cc2)s1`, the growth inhibition runs as follows: (at 1.2 µM) 1%; (at 3.7 µM) 9%; (at 11.0 µM) 8%; (at 33.0 µM) 82% (active); (at 100.0 µM) 98% (active).
Consider `CC1=C(C)Cc2c(O)ccc(O)c2C1`, for which the growth inhibition is -12% (at 1.2 µM); -6% (at 3.7 µM); -4% (at 11.0 µM); 3% (at 33.0 µM); -4% (at 100.0 µM).
Take `[O-][n+]1c2ccc(O)cc2nc2ccc(Cl)cc21`: the growth inhibition was 5% (at 1.2 µM); 11% (at 3.7 µM); 26% (at 11.0 µM); 46% (at 33.0 µM); 61% (at 100.0 µM).
